Results filed as inconclusive are left out. Entries that show only a call come without a potency. The source made the active and inactive calls. Calls follow the shape of the full dose curve.
Potency is read from the fitted curve at half-maximal effect.

The assay is described as follows: p53 small molecule agonists, cell-based qHTS assay: qHTS cell viability counter screen (AID 1963581). Also: nearly all actives have a fitted effect of over 45% in size. The note with it: p53RE-bla HCT-116 viability, ATP luminescence, 16 h; series mostly up to 66 µM. The source says:
National Center for Advancing Translational Sciences [NCATS]
Division of Preclinical Innovation [DPI]
U.S. Environmental Protection Agency [EPA]
National Institutes of Environmental Health Sciences [NIEHS]
National Toxicology Program [NTP]
U.S. Food and Drug Administration [FDA]
p53, a tumor suppressor protein, is activated following cellular insult, including DNA damage and other cellular stresses. The activation of p53 regulates cell fate by inducing DNA repair, cell cycle arrest, apoptosis, or cellular senescence. The activation of p53, therefore, is a good indicator of DNA damage and other cellular stresses. The CellSensor p53RE-bla HCT-116 cell line (Invitrogen) contains a stably integrated beta-lactamase reporter gene under control of the p53 response elements. The activation of the reporter gene under culture conditions can be detected by fluorescence intensity. This cell line was used to screen the Tox21 compound library in a 1536-well plate format and to identify agonists that activate the p53 signaling pathway. The cytotoxicity of the Tox21 compound library against the p53 RE-bla HCT-116 cell line was tested in parallel by measuring the intra cellular ATP content in the same wells.
Tox21 Assay Protocol Summary:
The p53RE-bla cells were dispensed at 4,000 cells/5 ul/well in 1536-well black wall/clear bottom plates using a Multidrop dispenser. After the assay plates were incubated at a 37 C/5% CO2 incubator for 5 hours, 23 nL of compounds dissolved in DMSO, positive controls or DMSO only was transferred to the assay plate by a pin tool. The plates were incubated at 37 C for 16 hours. After 1 uL of LiveBLAzerTM B/G FRET substrate was added using a Flying Reagent Dispenser, the plates were incubated at room temperature for 2 hours, and fluorescence intensity was measured by an Envision plate reader. For cell viability readout that measures cytotoxicity, 4 ul/well of CellTiter-Glo reagent was added into the assay plates using a Flying Reagent Dispenser. After 30 min incubation at room temperature, the luminescence intensity in the plates was measured using a ViewLux plate reader.
In general terms: In qHTS, concentration-response curves come from the screen itself.
In the case of `CN=C(NC#N)NCCSCc1nc[nH]c1C`, the Potency entry was “inactive”.
`CCCCCCCCCCCCC(=O)O`: the Potency entry is “inactive”.
Then `O=Cc1ccc(C(=O)O)cc1`, with “inactive”; and `OCCc1ccccn1`, with “inactive”.
To `OCCCCCCCl` belongs “inactive”; to `CCc1c(C(=O)O)c(=O)cnn1-c1ccc(Cl)cc1`, “inactive”.
To `CCC(=O)O[C@@H]1C[C@H]2CC[C@]1(C)C2(C)C` belongs “inactive”; to `CCN(CC)c1ccc2c(C)cc(=O)oc2c1`, “inactive”.
For the compound `CCCC(O)C(O)CO` (stereo not given), the Potency result is “inactive”.
For `Cc1ccccc1C`, the Potency entry is “inactive”.
Then `CCCC(=O)CC`, with “inactive”; and `O=C[O][Al]([O]C=O)[O]C=O`, with “inactive”; and `OCCN1CCNCC1`, with “inactive”.
Then `CO[Si](CCCNCCNCCN)(OC)OC`, with “inactive”.
Consider `CN(C)Cc1ccccc1O`, for which the Potency result is “inactive”.
To `NC(=O)Nc1ccc(Cl)cc1` belongs “inactive”; to `CN(C)C(=O)Oc1ccc[n+](C)c1`, “inactive”.
Take `O=c1[nH][nH]c(=O)c2cc([N+](=O)[O-])ccc12`: the Potency result was “inactive”.
To `O=C(O)[C@@H]1[C@H]2C[C@H]3c4[nH]c5ccccc5c4CCN3C[C@@H]2CC[C@@H]1O` belongs “inactive”.
To `CCCCC/C=C/C=C/C=O` belongs “inactive”.
Then `CCCCCC(C)=O`, with “inactive”; and `CC(C[N+](C)(C)C)OC(N)=O` (stereo not given), with “inactive”; and `COc1ccc(N)c(C)c1`, with “inactive”.
With `O=C(O)c1ccc(OCCCOc2ccc(C(=O)O)cc2)cc1`, the Potency entry is “inactive”.
To `O=C1c2c(O)ccc(Nc3ccc(CCO)cc3)c2C(=O)c2c([N+](=O)[O-])ccc(O)c21` belongs “inactive”.
To `OCCOCCN1CCN(C2=Nc3ccccc3Sc3ccccc32)CC1` belongs “inactive”; to `CCCCC(=O)N(C)C`, “inactive”; to `O=P(OC(CCl)CCl)(OC(CCl)CCl)OC(CCl)CCl`, “inactive”.
Then `c1ccc(CSCc2ccccc2)cc1`, with “inactive”; and `O=C(O)CC(=O)O`, with “inactive”.
Turning to `CC1(C)C(=O)N(Br)C(=O)N1Cl`, the Potency result is “inactive”.
As for `C=CCOc1cc(Cl)ccc1C(=O)NCCN(CC)CC`, the Potency result is “inactive”.
Then `Clc1ccc(C(c2ccccc2Cl)C(Cl)Cl)cc1` (stereo not given), with 40.8 µM (active); and `COC(=O)CCCCC(=O)O`, with “inactive”.
As for `Nc1nc(N)c2nc(-c3ccccc3)c(N)nc2n1`, the Potency entry was “inactive”.
Consider `CN(C)N=Nc1ccccc1`, for which the Potency result is “inactive”.
To `Cc1cccc(N(C)C)c1` belongs “inactive”; to `CCCN1C=CN(C)C1`, “inactive”; to `O=C1CC2CC1C1CCCC21` (stereo not given), “inactive”.
To `CNC(=O)[C@H]1O[C@@H](n2cnc3c(NCc4cc(Cl)ccc4OCc4cc(C)no4)ncnc32)[C@H](O)[C@@H]1N` belongs “inactive”.

For the origin of these results see PubChem BioAssay (Tox21).
